Reference: PubChem BioAssay AID1012 (Sanford-Burnham Center for Chemical Genomics, 2008)
Hit rate of the full screen: of about 200,000 compounds, about 520 (0.26%) were called active.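 How the source made its calls: active means tissue-nonspecific alkaline phosphatase inhibition above about 50% at 20 µM in the single-dose screen (limit read from the data); inactive means the rest.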 Many of the other results were omitted from the sample, so actives are more common in it than they were.

Each molecule was assayed against Alkaline phosphatase, tissue-nonspecific isozyme (Homo sapiens) (UniProt P05186) (assay: blockers of alkaline phosphatase TNAP activity – biochemical, luminescent, no phosphate acceptor, uHTS, primary screen (AID 1012;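 further: 0% = DMSO negative control and 100% = EDTA positive control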)). Conditions: purified TNAP, CDP-star luminescence, 30 min; at 20 µM; stronger effect = higher value.
Chain of Alkaline phosphatase, tissue-nonspecific isozyme (Homo sapiens) (P05186 whole entry, looked up): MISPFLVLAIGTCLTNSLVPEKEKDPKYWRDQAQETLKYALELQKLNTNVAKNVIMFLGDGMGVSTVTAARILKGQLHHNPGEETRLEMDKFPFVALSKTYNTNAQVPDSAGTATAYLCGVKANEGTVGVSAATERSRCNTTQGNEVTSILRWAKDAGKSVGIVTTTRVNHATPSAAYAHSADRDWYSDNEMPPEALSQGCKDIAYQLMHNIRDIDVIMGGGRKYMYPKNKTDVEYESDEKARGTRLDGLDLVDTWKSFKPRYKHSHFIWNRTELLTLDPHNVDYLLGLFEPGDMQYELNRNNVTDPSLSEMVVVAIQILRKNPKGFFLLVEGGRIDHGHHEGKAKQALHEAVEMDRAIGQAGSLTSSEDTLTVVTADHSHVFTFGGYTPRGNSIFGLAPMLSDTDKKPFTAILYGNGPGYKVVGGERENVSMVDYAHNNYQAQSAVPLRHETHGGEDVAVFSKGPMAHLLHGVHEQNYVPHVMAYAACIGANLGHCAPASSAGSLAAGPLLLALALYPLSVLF

inhibition, inactive:
CCCN(CC1COc2ccccc2O1)C(=S)Nc1ccc(C)cc1 (stereo not drawn) -16%
CC1Cc2ccccc2N1C(=O)CSc1nnc(-c2ccc(S(=O)(=O)N3CCCC3)cc2)n1C (stereo not drawn) -5.8%
Cc1ccc(S(=O)(=O)N2CCC(C(=O)N[C@@H](C)C(=O)NCc3ccco3)CC2)cc1 -10%
CC(=O)NC(=S)NNC(=O)c1ccc(Br)cc1 -155%
COc1ccc(NS(=O)(=O)c2cc(NC(=O)/C=C/c3cc(OC)c(OC)c(OC)c3)ccc2N2CCCCC2)cc1 -3.9%
O=C(NC(=S)Nc1ccc(S(=O)(=O)Nc2ncccn2)cc1)c1cccc(Br)c1 5.9%
Cn1cnnc1Sc1ccc(S(C)(=O)=O)cc1[N+](=O)[O-] -1.9%
CN(Cc1cc2cc(F)ccc2[nH]1)Cc1nc(-c2cnccn2)no1 -8.7%
Cc1noc(/C=C/N(C)C)c1S(=O)(=O)N1CCCC(C(=O)NCc2ccco2)C1 (stereo not drawn) -12%
CCCC(=O)Nc1nnc(-c2ccccc2)o1 -7.1%
O=Cc1ccc(Oc2cccc(C(F)(F)F)c2)nc1 -8.3%
CC(C)c1ccc(Nc2nnc(SCC(=O)c3nnc(-c4ccccc4)o3)s2)cc1 -1.3%
Clc1ccc(-c2ncc3ccccn23)c(Cl)c1 -7.2%
CC(C)Cc1nn2c(=O)cc(O)nc2s1 -13.8%
Cc1cc(OCC(=O)NC2CCN(C)CC2)ccc1[N+](=O)[O-] -25.3%
CCOC(=O)C1=C(C)NC(=S)NC1c1cccs1 (stereo not drawn) -12.7%
COc1cccc(NC(=O)CS(=O)(=O)c2cn(CC(=O)N3CCOCC3)c3ccccc23)c1 -14.3%
COCc1[nH]nc2c1C(C1C=CCCC1)C(C#N)=C(N)O2 (stereo not drawn) 14.2%
O=C(CSC1=Nc2ccccc2C2=NC(CC(=O)NCc3ccco3)C(=O)N12)NCc1ccco1 (stereo not drawn) -27.8%
COc1ccc(-c2noc(CN(C)S(=O)(=O)c3ccc(C)cc3)n2)cc1 -8.5%
O=C(CSc1nc(O)c(Cc2ccccc2)c(=O)[nH]1)Nc1nc2c(s1)CCCC2 -7.1%
O=C(Cn1c2[n+](c3ccc(C(F)(F)F)cc31)CCCCC2)Nc1c(F)cccc1F -6.3%
O=C(CO/N=C/c1ccc(OC(F)F)cc1)NCc1ccc(F)cc1 2.4%
CCCOc1ccccc1-c1nc(SCCC(=O)O)n[nH]1 8.1%
CN(CCc1cn[nH]c1)C(=O)CC1C(=O)NCCN1Cc1cccc(Oc2ccccc2)c1 (stereo not drawn) -9.2%
COC(=O)C1=CN(Cc2ccc(OC)c(OC)c2)C=C(C(=O)OC)C1c1cccs1 -7.4%
CC(=O)NCC(=O)N1CCCC(C(=O)c2ccc3c4c(cccc24)CC3)C1 (stereo not drawn) -8.9%
N/C(=N\OC(=O)c1ccc2c(c1)OCO2)c1ccc(Br)cc1 -7%
CNc1ccc(SC#N)cc1 -10.5%
NS(=O)(=O)c1ccc(CNC(=O)c2ccc(Cl)cc2[N+](=O)[O-])cc1 -22.8%
O=C1CSC(c2ccccc2)N1c1nc(-c2ccc(Cl)cc2Cl)cs1 (stereo not drawn) -10%
C/C(CC(=O)N1CCN(C=O)CC1)=N\NC(=O)c1ccc(Br)cc1 0.3%
Cc1ccc(NC(=O)c2sccc2C)cc1[N+](=O)[O-] -4.3%
O=C(O)CCn1c(SCc2cc(=O)n3ccccc3n2)nc2ccsc2c1=O -2.2%
CN(C)C(CNC(=O)c1ccc(S(=O)(=O)NCc2ccco2)cc1)c1ccccc1 (stereo not drawn) 7.7%
CCC(C(=O)Nc1ccc2c(c1)OCCO2)c1ccccc1 (stereo not drawn) -22.2%
CN(C)CCCN1C(=O)CSC1c1ccc([N+](=O)[O-])cc1 (stereo not drawn) -4.5%
O=C1COc2ccc(C(=O)COC(=O)C3CC(O)CN3S(=O)(=O)c3ccc(Cl)cc3)cc2N1 (stereo not drawn) -11.9%
CCN(c1ccccc1)S(=O)(=O)c1cccc(C(=O)O)c1 -2.9%
CCn1c(CNS(=O)(=O)c2ccc(Cl)cc2)n[nH]c1=S 24.7%
COc1ccccc1NC(=O)C1=C(C)Nc2nc3ccccc3n2C1c1cccs1 (stereo not drawn) -6.2%
CCOCCCN(C(=O)Cn1nnc(-c2ccc(OC)c(OC)c2)n1)C(CC)C(=O)NC1CCCC1 (stereo not drawn) -11.1%
C=CCN(Cc1nc(-c2cc(OC)c3c(c2)OCO3)oc1C)C1CCS(=O)(=O)C1 (stereo not drawn) -9.3%
c1nnc2c3c4c(sc3ncn12)CCC4 -10.6%
O=C(CSc1nnc(C2CC2)n1Cc1ccccc1)Nc1cccnc1Cl -1.5%
Cc1cc(=O)oc(C)c1C(=O)NCCN(C)Cc1ccccc1 -6.1%
Cc1ccc(NC(=O)C2CCCN(S(=O)(=O)c3c(C)noc3C)C2)c(C)c1 (stereo not drawn) -3.2%
COc1nc(N(C)C)nc(N2CC(=O)N(CCNS(=O)(=O)c3ccc(C)cc3)C2=N)n1 -3.4%
COc1ccc(S(=O)(=O)NCC2CCCN(C(=O)c3occc3C)C2)cc1 (stereo not drawn) -4.9%
CC(C)Oc1ccc(CC(=O)NNC(=S)Nc2ccc(Br)cc2)cc1 -117%
Cc1ccc(/C=N\n2c(-c3ccccc3)n[nH]c2=S)s1 29%
COCC(=O)Nc1cc(C(=O)OC)cc(C(=O)OC)c1 -4.5%
CCCCC(CC(C)O)c1n[nH]c(=S)n1-c1ccccc1 (stereo not drawn) -23.2%
CCC(C)NC(=O)CSC1=Nc2ccccc2C2=NC(CCC(=O)NCc3ccco3)C(=O)N12 (stereo not drawn) -11%
CCn1c(SCC(=O)Nc2nccs2)nnc1-c1ccco1 37.9%
COc1cccc(N(C(=O)C2COc3ccccc3O2)C(C(=O)NC2CCCCC2)c2ccc(O)cc2)c1 (stereo not drawn) 0.9%
Cc1c(CCOC(=O)CC23CC4CC(CC(C)(C4)C2)C3)sc[n+]1Cc1ccc([N+](=O)[O-])cc1 -6.1%

inhibition, active:
Cc1ccnc2nc(C(=O)Nc3nnc(-c4ccccc4)o3)nn12 52.3%
CCOC(=O)C1=C(C)Nc2nc3ccccc3n2C1c1cccs1 (stereo not drawn) 57.2%
COc1ccc(-c2[nH]ncc2CN(C)Cc2cccnc2)c(F)c1 64.9%
COc1ccc(-c2cc(C3CCN(c4ncccc4[N+](=O)[O-])CC3)[nH]n2)cc1 59.7%
CCS(=O)(=O)n1nc(-c2ccccc2)nc1SCc1ccccc1 61.1%
Cc1c(CCO)sc[n+]1CC(=O)OC12CC3CC(CC(C3)C1)C2 55.5%
